Laboratory results reported in ChEMBL document CHEMBL4513155, “CO-ADD screening of University of Sydney (Australia) compounds” (2021).
Entries with a potency or affinity are not part of this list.

The molecules below were run on Klebsiella pneumoniae. Conditions: Concentration 32 ug.mL-1; ASSAY_TEST Inhibition of Bacterial Growth; detection method Absorption (OD600); MEDIA CAMHB; plate type 384well; NBS; CORNING #3640; time 18 hr.

`COC(COc1cncc2nnc(-c3ccc(C#N)cc3)n12)c1ccc(F)c(F)c1` (stereo unspecified) was tested. Which Inhibition did it give?
The Inhibition was -1.15%.

For `Fc1ccc(CCOc2cncc3nnc(-c4ccc(Cl)cc4)n23)cc1F`, which Inhibition is on record?
The Inhibition was -4.32%.

For `N#Cc1ccc(-c2nnc3cncc(OCC(O)c4ccc(F)c(F)c4)n23)cc1` (stereo unspecified), which Inhibition is on record?
Its Inhibition is -1.23%.

For `Fc1ccc(CCOc2cncc3nnc(-c4ccc(C(F)(F)F)nc4)n23)cc1F`, which Inhibition is on record?
The Inhibition was -0.34%.

For `CN(C)C(COc1cncc2nnc(-c3ccc(C#N)cc3)n12)c1ccc(F)c(F)c1` (stereo unspecified), which Inhibition is on record?
Its Inhibition is 3.41%.

With `CCN1C(=O)c2cccc3c(-c4cn(CCN5CCCNCCN(CCn6cc([C@]7(O)CC[C@H]8[C@@H]9CCc%10cc(O)ccc%10[C@H]9CC[C@@]87C)nn6)CCCNCC5)nn4)ccc(c23)C1=O.OCCN1CCN(CCCN2c3ccccc3Sc3ccc(Cl)cc32)CC1.[O-][Cl+3]([O-])([O-])[O-].[O-][Cl+3]([O-])([O-])[O-].[Zn+2]` as the molecule, how does the Inhibition read?
Its Inhibition is -7.97%.

Which Inhibition does the source give for `O.O=C1c2cccc3c(-n4cc(CN5CCCNCCN(Cc6cn(-c7ccc8c9c(cccc79)C(=O)N(CCCO)C8=O)nn6)CCCNCC5)nn4)ccc(c23)C(=O)N1CCCO.[Cl-].[Cl-].[Zn+2]` here?
The Inhibition was 2.32%.

These molecules were tested on Candida albicans. Conditions: 32 ug/mL.

Which Inhibition does the source give for `COC(COc1cncc2nnc(-c3ccc(C#N)cc3)n12)c1ccc(F)c(F)c1` (stereo unspecified) here?
Its Inhibition is 2.84%.

How did the Inhibition turn out when `Fc1ccc(CCOc2cncc3nnc(-c4ccc(Cl)cc4)n23)cc1F` was run?
The Inhibition was 7.82%.

How did the Inhibition turn out when `N#Cc1ccc(-c2nnc3cncc(OCC(O)c4ccc(F)c(F)c4)n23)cc1` (stereo unspecified) was run?
Its Inhibition is 4.19%.

Which Inhibition does the source give for `Fc1ccc(CCOc2cncc3nnc(-c4ccc(C(F)(F)F)nc4)n23)cc1F` here?
The Inhibition was 2.23%.

Which Inhibition does the source give for `CN(C)C(COc1cncc2nnc(-c3ccc(C#N)cc3)n12)c1ccc(F)c(F)c1` (stereo unspecified) here?
Its Inhibition is 5.98%.

With `CCN1C(=O)c2cccc3c(-c4cn(CCN5CCCNCCN(CCn6cc([C@]7(O)CC[C@H]8[C@@H]9CCc%10cc(O)ccc%10[C@H]9CC[C@@]87C)nn6)CCCNCC5)nn4)ccc(c23)C1=O.OCCN1CCN(CCCN2c3ccccc3Sc3ccc(Cl)cc32)CC1.[O-][Cl+3]([O-])([O-])[O-].[O-][Cl+3]([O-])([O-])[O-].[Zn+2]` as the molecule, how does the Inhibition read?
The Inhibition was 5.51%.

How did the Inhibition turn out when `O.O=C1c2cccc3c(-n4cc(CN5CCCNCCN(Cc6cn(-c7ccc8c9c(cccc79)C(=O)N(CCCO)C8=O)nn6)CCCNCC5)nn4)ccc(c23)C(=O)N1CCCO.[Cl-].[Cl-].[Zn+2]` was run?
Its Inhibition is 7.28%.

These molecules were tested on Cryptococcus neoformans. Conditions: Concentration 32 ug.mL-1; ASSAY_TEST Inhibition of Fungal Growth; detection method Resazurin; Absorption (OD600-OD570); plate type 384well; NBS; CORNING #3640.

Which Inhibition does the source give for `COC(COc1cncc2nnc(-c3ccc(C#N)cc3)n12)c1ccc(F)c(F)c1` (stereo unspecified) here?
Its Inhibition is -10.36%.

With `Fc1ccc(CCOc2cncc3nnc(-c4ccc(Cl)cc4)n23)cc1F` as the molecule, how does the Inhibition read?
The Inhibition was -0.27%.

With `N#Cc1ccc(-c2nnc3cncc(OCC(O)c4ccc(F)c(F)c4)n23)cc1` (stereo unspecified) as the molecule, how does the Inhibition read?
Its Inhibition is -9.99%.

How did the Inhibition turn out when `Fc1ccc(CCOc2cncc3nnc(-c4ccc(C(F)(F)F)nc4)n23)cc1F` was run?
The Inhibition was -5.49%.

`CN(C)C(COc1cncc2nnc(-c3ccc(C#N)cc3)n12)c1ccc(F)c(F)c1` (stereo unspecified) was tested. Which Inhibition did it give?
The Inhibition was -16.61%.

With `CCN1C(=O)c2cccc3c(-c4cn(CCN5CCCNCCN(CCn6cc([C@]7(O)CC[C@H]8[C@@H]9CCc%10cc(O)ccc%10[C@H]9CC[C@@]87C)nn6)CCCNCC5)nn4)ccc(c23)C1=O.OCCN1CCN(CCCN2c3ccccc3Sc3ccc(Cl)cc32)CC1.[O-][Cl+3]([O-])([O-])[O-].[O-][Cl+3]([O-])([O-])[O-].[Zn+2]` as the molecule, how does the Inhibition read?
The Inhibition was 7.03%.

Which Inhibition does the source give for `O.O=C1c2cccc3c(-n4cc(CN5CCCNCCN(Cc6cn(-c7ccc8c9c(cccc79)C(=O)N(CCCO)C8=O)nn6)CCCNCC5)nn4)ccc(c23)C(=O)N1CCCO.[Cl-].[Cl-].[Zn+2]` here?
The Inhibition was -0.18%.
